# The list is not random: actives were taken first. Their share in the collection is about 3.7%.
# NALP3 yeast inh: blocks the NALP3 inflammasome reconstituted in yeast; AID 2825; inhibition, % at 10 µM; 0.39% of 330,000 active; Yeast reconstituted NLRP3/ASC/caspase-1, beta-gal luminescence, 24 h;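 active = inhibition of 50% or more; inactive = inhibition below 50%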;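 note: plate controls were induced DMSO wells for no effect and uninduced yeast grown without galactose for full effect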
# PfHsp90 set2: inhibits growth of yeast expressing Plasmodium falciparum Hsp90; inhibition, % at 9.4 µM; 0.32% of 310,000 active; S. cerevisiae expressing PfHsp90, BacTiter-Glo ATP, 48 h; yeast lacking PDR1 and PDR3 efflux regulators;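 active = every replicate shows inhibition above about 80%, whatever the replicate mean, limit read from the data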;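 note: 0% = DMSO neutral controls and 100% = 20 µM radicicol positive controls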
# TIM10 inh: TIM10 yeast growth inhibition; AID 463195; S. cerevisiae TIM10 strain growth, BacTiter-Glo luminescence, 24 h; inhibition, % at 10 µM; 1.4% of 330,000 active;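 active = inhibition of 40% or more at the single tested concentration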;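 note: wild-type TIM10 isogenic control strain grown at permissive 25 °C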
# tim23-1 inh: growth inhibitors of tim23-1 mutant yeast; S. cerevisiae tim23-1 growth, BacTiter-Glo luminescence, 24 h; inhibition, % at 20 µM; 1.3% of 330,000 active;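 active = growth inhibition of the mutant yeast at or above 50%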;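 note: temperature-sensitive mutant grown at 25 °C; plate controls were DMSO-treated mutant yeast for no effect and medium wells lacking yeast for full effect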
# tim10-1 inh: inhibits growth of tim10-1 mutant yeast | S. cerevisiae tim10-1 ts strain growth, BacTiter-Glo, 24 h | inhibition, % at 20 µM | 2.2% of 330,000 active;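 active = inhibition of at least 40%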;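 note: mutant grown at 25 °C; 0% = DMSO wells with yeast and 100% = wells holding no yeast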
# tim10-1 confirm: confirmation of tim10-1 mutant yeast growth inhibitors. shares compounds with tim10-1 inh. S. cerevisiae tim10-1 ts strain growth, BacTiter-Glo, 24 h. inhibition, % at 20 µM. 56% of 7,400 active. AID 463213;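 active = inhibition of yeast growth at or above a set limit in either of two repeat tests at 20 µM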;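 note: tim10-1 mutant grown at permissive 25 °C to find synthetic lethal compounds; 0% = DMSO yeast wells and 100% = medium wells without yeast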
# TIM10 conf: TIM10 yeast growth inhibition, confirmed | shares compounds with TIM10 inh | S. cerevisiae tim10 strain growth, BacTiter-Glo luminescence, 24 h | inhibition, % at 10 µM | 63% of 4,600 active | AID 463215;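 active = inhibition of yeast growth at or above a set limit in either of two replicates at 10 µM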;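 note: this counterscreen used the strain with wild-type TIM10; 0% = yeast with DMSO and 100% = medium wells lacking yeast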
# tim23-1 confirm: confirmation of tim23-1 mutant yeast growth inhibitors. shares compounds with tim23-1 inh. S. cerevisiae tim23-1 growth, BacTiter-Glo luminescence, 24 h. inhibition, % at 20 µM. 83% of 4,400 active. AID 463218;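 active = inhibition above about 39% in either of two replicate wells at 20 µM, limit read from the data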;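 note: temperature-sensitive tim23-1 mutant grown at 25 °C; 0% = DMSO wells with yeast and 100% = medium wells without yeast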
# * hit, by the source's call; x = not tested or not shown.
SMILES,NALP3 yeast inh,PfHsp90 set2,TIM10 inh,tim23-1 inh,tim10-1 inh,tim10-1 confirm,TIM10 conf,tim23-1 confirm
Cc1ccc(C(=O)Sc2cccccc2=O)cc1,15.4,104.0*,73.2*,89.3*,74.1*,76.8*,89.3*,-27.8
C=CCNC(=O)Cn1nnc(-c2ccc(-c3ccc(OC)cc3)cc2)n1,19.9,6.1,2.4,2.5,18.0,x,x,x
COC(=O)C1=C(C)N(Cc2ccco2)C(=O)/C1=C\c1ccc([N+](=O)[O-])cc1,14.4,-6.9,65.5*,63.8*,62.4*,77.4*,73.7*,57.4*
O=C1CC(c2ccccc2)CC(O)=C1C=Nc1cccc(Cl)c1 (centres undefined),3.7,105.4*,89.9*,84.8*,89.2*,78.9*,93.8*,85.1*
O=C1C(C2=C(O)c3ccccc3C2=O)=Nc2ccccc21,-5.6,-1.1,56.3*,61.5*,50.6*,19.1,54.2*,73.0*
CC1Cc2ccccc2N1C(=O)CN1CCC(n2nnc3cc(C(F)(F)F)ccc32)CC1 (centres undefined),5.2,-21.6,29.4,50.1*,41.3*,37.5*,x,42.1*
O=C(NCc1cccnc1)/C(=C/c1ccc(-c2ccc(Cl)cc2)o1)S(=O)(=O)c1ccccc1,-8.9,22.1,52.7*,59.2*,52.4*,48.4*,49.1*,57.2*
CCCn1c(NC(=O)CN2C(=O)NC3(CCCC3)C2=O)nc2ccccc21,-0.8,x,0.7,2.2,5.6,x,x,x
CCCC(=O)NCc1nc2ccccc2n1CC(=O)c1ccccc1,1.1,3.2,12.4,12.1,6.2,x,x,x
Oc1ccc(-c2nccc(-c3ccc(F)cc3)n2)cc1,2.1,-31.7,34.2,62.2*,51.9*,53.8*,x,-15.8
CC(C)(C)C(=O)Nc1ccc(-c2nc3ccccc3c(=O)o2)cc1,-1.7,0.6,29.8,10.0,27.9,x,x,x
Cc1ccc(S(=O)(=O)NN2C(=O)/C(=C/c3cccc(F)c3)SC2=S)cc1,-7.3,-65.4,40.2*,70.7*,46.6*,28.3,40.4*,-23.9
Cc1ccc(NC(=O)CSc2nnc(NC(=O)C(C)C)s2)c(C)c1,13.1,-6.1,7.0,4.6,-1.3,x,x,x
CCC1(C)CN=C(c2ccccc2)NC1 (centres undefined),x,-20.8,x,x,x,x,x,x
CC(C)(C)S(=O)(=O)N1Cc2cc(=O)n(Cc3ccccc3)c(CCO)c2[C@H]1CCO,x,-0.3,x,x,x,x,x,x
COc1ccc(OCC(=O)NC(=S)N2CCCc3ccccc32)cc1,20.1,-7.5,-3.3,8.7,-3.7,x,x,x
O=C(Nc1nc2cc3c(cc2s1)OCCO3)c1ccco1,43.3,53.4,43.2*,75.0*,48.7*,41.1*,40.6*,60.0*
CCN(CC)C1CCCCC1NS(=O)(=O)c1ccc(Cl)cc1 (centres undefined),8.3,-3.5,-2.6,-1.6,5.5,x,x,x
CCOC(=O)c1[nH]c(C=O)c(C(=O)OCC)c1C,25.2,-12.4,67.3*,76.3*,59.9*,50.0*,54.8*,79.9*
Cc1ccc(N2C(=O)N(CC(=O)Nc3cccc(C)c3C)C(=O)C2C)cc1 (centres undefined),16.8,-0.6,3.7,20.2,19.5,x,x,x
O=C(Nc1cc(Sc2ccccn2)cc([N+](=O)[O-])c1)c1cccc(Cl)c1,14.0,-12.0,53.7*,38.1,42.0*,34.2*,-0.9,x
COc1ccccc1C1CC(c2ccccc2)=NN1C(=O)c1ccccc1 (centres undefined),3.6,-4.2,39.0,62.2*,41.8*,45.5*,x,52.5*
O=C1/C(=C/c2cccs2)SC(=S)N1N1CCOCC1,26.1,-9.1,17.4,18.5,9.0,x,x,x
CC(C)(C)c1nc(SCC(=O)NC2CCCC2)c2ccccc2n1,8.7,-5.4,-4.5,20.4,0.5,x,x,x
CCCSc1nc(C)c2cc(C)cc(C)c2n1,5.8,-14.4,-7.1,17.1,8.2,x,x,x

# Screening results: PubChem BioAssay, several laboratories
